Experimental data taken from the supplement of paper PMC12494721.
Where a name gives a salt, the structure may show the parent alone.

Columns and labels:
Details in all cases: incubation time: 27 h, anaerobic, 37 °C;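 for the amine columns active = adjusted P below 0.05 in both replicates with a change the same way and a mean fold change under 0.8 or over 1.25; inactive = the rest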
[1] = system: Clostridium sporogenes DSM 1664; experiment: growth (OD595) fold change vs plate DMSO controls (fold change (ratio)); higher = more growth
How it was run: (§1)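 Shaken 96-well cultures in mGAM, grown anaerobically for 27 h at 37 °C, were read at 595 nm. OD came from blank-subtracted readings, corrected for background with 20 µM compound solutions in water and scaled by a calibration factor of 5. Growth is the fold change versus the plate's median DMSO control. Values average 2 biological replicates, and any fold change above 1.5 is NA.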

Escherichia coli IAI1 [2] = experiment: as above
How it was run: as §1

[3] = system: Klebsiella aerogenes DSM 30053; experiment: as above
How it was run: as §1

[4] = system: Ruminococcus gnavus DSM 108212; experiment: as above
How it was run: as §1

[5] = system: Klebsiella aerogenes DSM 30053; experiment: fold change of Histamine concentration vs plate DMSO controls (fold change (ratio)); higher = more amine produced, active = hit call of the paper (significant change in both replicates, either direction)
How it was run: (§2)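 Amine values are fold changes relative to DMSO-only wells on the same plate. They derive from 27 h, 37 °C anaerobic mGAM cultures of four gut bacterial strains in 80 µL wells, dosed at 20 µM final, or 50 µM final for sweeteners. Extraction of the whole culture, LC–triple-quadrupole MS in dynamic MRM mode, external calibration curves and within-batch drift correction were used, with 2 biological replicates averaged.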

[6] = system: Clostridium sporogenes DSM 1664; experiment: fold change of Tryptamine concentration vs plate DMSO controls (fold change (ratio)); higher = more amine produced, active = hit call of the paper (significant change in both replicates, either direction)
How it was run: as §2

[7] = system: Ruminococcus gnavus DSM 108212; experiment: as above
How it was run: as §2

Escherichia coli IAI1 [8] = experiment: fold change of Putrescine concentration vs plate DMSO controls (fold change (ratio)); higher = more amine produced, active = hit call of the paper (significant change in both replicates, either direction)
How it was run: as §2

[9] = system: Klebsiella aerogenes DSM 30053; experiment: as above
How it was run: as §2

Escherichia coli IAI1 [10] = experiment: fold change of Cadaverine concentration vs plate DMSO controls (fold change (ratio)); higher = more amine produced, active = hit call of the paper (significant change in both replicates, either direction)
How it was run: as §2

[11] = system: Klebsiella aerogenes DSM 30053; experiment: as above
How it was run: as §2

[12] = system: Ruminococcus gnavus DSM 108212; experiment: fold change of 2-Phenylethylamine concentration vs plate DMSO controls (fold change (ratio)); higher = more amine produced, active = hit call of the paper (significant change in both replicates, either direction)
How it was run: as §2

Row | SMILES | growth [1] | growth (Escherichia coli IAI1 [2]) | growth [3] | growth [4] | fold change of Histamine concentration [5] | fold change of Tryptamine concentration [6] | fold change of Tryptamine concentration [7] | fold change of Putrescine concentration (Escherichia coli IAI1 [8]) | fold change of Putrescine concentration [9] | fold change of Cadaverine concentration (Escherichia coli IAI1 [10]) | fold change of Cadaverine concentration [11] | fold change of 2-Phenylethylamine concentration [12]
1 | Cc1cccc(C)c1OCC(C)N (stereo unspecified) [Mexiletine hydrochloride] (20 µM) | 0.941 | 1.02 | 1.15 | 0.936 | 0.934 (inactive) | 0.991 (inactive) | 1.02 (inactive) | 0.985 (inactive) | 0.998 (inactive) | 1.03 (inactive) | 1.02 (inactive) | 1.07 (inactive)
2 | Cc1nc(=O)c2cc(CN(C)c3ccc(C(=O)N[C@@H](CCC(=O)O)C(=O)O)s3)ccc2[nH]1 [Raltitrexed] (20 µM) | 1.11 | 1 | 1.02 | 1.21 | 1 (inactive) | 1.17 (inactive) | 1.06 (inactive) | 0.924 (inactive) | 0.968 (inactive) | 0.943 (inactive) | 1.05 (inactive) | 1.06 (inactive)
3 | C#C[C@]1(O)CC[C@H]2[C@@H]3CCC4=Cc5oncc5C[C@]4(C)[C@H]3CC[C@@]21C [Danazol] (20 µM) | 0.903 | 0.883 | 0.858 | 0.744 | 1.07 (inactive) | 0.887 (inactive) | 1.03 (inactive) | 1.01 (inactive) | 1.02 (inactive) | 0.994 (inactive) | 0.993 (inactive) | 0.997 (inactive)
4 | O=C(Nc1ccc([N+](=O)[O-])cc1Cl)c1cc(Cl)ccc1O [Niclosamide] (20 µM) | 0.924 | 1.12 | 1.1 | 0.78 | 0.97 (inactive) | 1.02 (inactive) | 0.887 (inactive) | 1.22 (inactive) | 1.03 (inactive) | 1.31 (active) | 0.992 (inactive) | 0.934 (inactive)
5 | CCOC(=O)N1CCC(=C2c3ccc(Cl)cc3CCc3cccnc32)CC1 [Loratadine] (20 µM) | 1.04 | 1.01 | 1.04 | 0.87 | 0.98 (inactive) | 1.18 (inactive) | 0.864 (inactive) | 1.02 (inactive) | 0.999 (inactive) | 1.05 (inactive) | 1 (inactive) | 0.808 (inactive)
6 | CN1C(=O)OC(C)(C)C1=O [Trimethadione] (20 µM) | 1 | 1.03 | 1.01 | 1.27 | 0.977 (inactive) | 0.924 (inactive) | 0.948 (inactive) | 1.02 (inactive) | 0.987 (inactive) | 0.991 (inactive) | 0.999 (inactive) | 0.919 (inactive)
7 | CC1(C)O[C@@H]2C[C@H]3[C@@H]4C[C@H](F)C5=CC(=O)C=C[C@]5(C)[C@@]4(F)[C@@H](O)C[C@]3(C)[C@]2(C(=O)CO)O1 [Fluocinolone acetonide] (20 µM) | 1.13 | 1.04 | 1.01 | 0.973 | 1.06 (inactive) | 1.02 (inactive) | 0.996 (inactive) | 1.05 (inactive) | 1.04 (inactive) | 1.05 (inactive) | 1 (inactive) | 0.976 (inactive)
8 | CC1Cc2ccccc2N1NC(=O)c1ccc(Cl)c(S(N)(=O)=O)c1 (stereo unspecified) [Indapamide] (20 µM) | 1.04 | 1.02 | 0.929 | 0.659 | 1 (inactive) | 1.01 (inactive) | 1.01 (inactive) | 1 (inactive) | 1 (inactive) | 0.977 (inactive) | 1 (inactive) | 1.03 (inactive)
9 | CNCC[C@@H](Oc1ccccc1C)c1ccccc1 [Tomoxetine hydrochloride] (20 µM) | 1.11 | 1.01 | 0.98 | 1.1 | 0.978 (inactive) | 1.1 (inactive) | 1 (inactive) | 0.969 (inactive) | 0.968 (inactive) | 0.989 (inactive) | 1 (inactive) | 1.05 (inactive)
10 | CCC(=O)[C@@]1(C)[C@H](C)C[C@H]2[C@@H]3CCC4=CC(=O)C=C[C@]4(C)[C@H]3[C@@H](O)C[C@@]21C [Rimexolone] (20 µM) | 1.08 | 0.953 | 1.01 | 1.07 | 1.02 (inactive) | 0.98 (inactive) | 1.05 (inactive) | 0.983 (inactive) | 1 (inactive) | 1.01 (inactive) | 0.991 (inactive) | 1.04 (inactive)
11 | COc1cc(C(=O)N2CCOCC2)cc(OC)c1OC [Trimetozine] (20 µM) | 0.932 | 0.972 | 0.986 | 1.05 | 0.989 (inactive) | 1.05 (inactive) | 1.04 (inactive) | 1.12 (inactive) | 0.998 (inactive) | 0.99 (inactive) | 1 (inactive) | 1.04 (inactive)
12 | CCN(CC)C(=O)N1CCN(C)CC1 [Diethylcarbamazine citrate] (20 µM) | 1.12 | 0.975 | 1.04 | 0.977 | 0.954 (inactive) | 1.03 (inactive) | 0.976 (inactive) | 0.988 (inactive) | 0.985 (inactive) | 1.02 (inactive) | 1 (inactive) | 0.905 (inactive)
13 | C=CCN1CCCC1CNC(=O)c1cc2nn[nH]c2cc1OC (stereo unspecified) [Alizapride hydrochloride] (20 µM) | 1.09 | 1.01 | 1.05 | 1.09 | 1 (inactive) | 0.964 (inactive) | 1.02 (inactive) | 0.994 (inactive) | 0.988 (inactive) | 0.998 (inactive) | 0.99 (inactive) | 1 (inactive)
14 | CSc1ccc2c(c1)N(CCC1CCCCN1C)c1ccccc1S2 (stereo unspecified) [Thioridazine hydrochloride] (20 µM) | 1.15 | 1.03 | 1.01 | 1.25 | 0.936 (inactive) | 1.12 (inactive) | 0.808 (inactive) | 1.04 (inactive) | 0.948 (inactive) | 1.1 (inactive) | 1.02 (inactive) | 0.941 (inactive)
15 | CCN(CC)C(=O)c1cccnc1 [Nikethamide] (20 µM) | 1.07 | 1.01 | 0.998 | 1.13 | 1.02 (inactive) | 1.05 (inactive) | 1.05 (inactive) | 1.06 (inactive) | 1 (inactive) | 1.08 (inactive) | 0.993 (inactive) | 1.08 (inactive)
16 | CN(CCCCCCCCCCN(C)C(=O)Oc1cccc([N+](C)(C)C)c1)C(=O)Oc1cccc([N+](C)(C)C)c1 [Demecarium bromide] (20 µM) | 0.744 | 0.974 | 1.04 | 0.614 | 0.986 (inactive) | 0.871 (inactive) | 1.06 (inactive) | 0.987 (inactive) | 1.01 (inactive) | 1.03 (inactive) | 1.01 (inactive) | 1.06 (inactive)
17 | CO[C@H]1C[C@H](O[C@H]2[C@H](C)[C@@H](O[C@@H]3O[C@H](C)C[C@H](N(C)C)[C@H]3OC(C)=O)[C@@H](C)C[C@@]3(CO3)C(=O)[C@H](C)[C@@H](OC(C)=O)[C@@H](C)[C@@H](C)OC(=O)[C@@H]2C)O[C@@H](C)[C@@H]1OC(C)=O [Troleandomycin] (20 µM) | 0.0017 | 0.966 | 1.03 | 0.456 | 0.976 (inactive) | 0.0831 (active) | 0.676 (active) | 1.01 (inactive) | 0.987 (inactive) | 1 (inactive) | 1.01 (inactive) | 0.769 (active)
18 | NCCc1cc[nH]n1 [Betazole hydrochloride] (20 µM) | 1.01 | 0.989 | 1.03 | 1.02 | 0.96 (inactive) | 1 (inactive) | 1.04 (inactive) | 0.987 (inactive) | 1.02 (inactive) | 1 (inactive) | 1 (inactive) | 1.02 (inactive)
19 | CC(C)(Oc1ccc(Cl)cc1)C(=O)O [Clofibric acid] (20 µM) | 1.11 | 0.983 | 1.02 | 0.96 | 1.12 (inactive) | 0.982 (inactive) | 1 (inactive) | 0.957 (inactive) | 1.02 (inactive) | 1 (inactive) | 0.982 (inactive) | 1 (inactive)
20 | Cc1c(N(C)CS(=O)(=O)O)c(=O)n(-c2ccccc2)n1C [Dipyrone sodium salt] (20 µM) | 1.02 | 1.14 | 1.07 | 1.13 | 0.958 (inactive) | 1.11 (inactive) | 1.03 (inactive) | 1.05 (inactive) | 0.957 (inactive) | 0.991 (inactive) | 1.02 (inactive) | 1 (inactive)
21 | CC(C)(C)C(O)/C=C/c1ccc2c(c1)OCO2 (stereo unspecified) [Stiripentol] (20 µM) | 1.04 | 1.03 | 1 | 0.89 | 1.03 (inactive) | 0.927 (inactive) | 1.04 (inactive) | 1.01 (inactive) | 1.01 (inactive) | 1.03 (inactive) | 0.985 (inactive) | 0.981 (inactive)
22 | CCCCOCCOCCOCc1cc2c(cc1CCC)OCO2 (20 µM) | 1.07 | 1.02 | 1.03 | 1.09 | 0.98 (inactive) | 1.03 (inactive) | 1.04 (inactive) | 1 (inactive) | 1 (inactive) | 1.02 (inactive) | 1 (inactive) | 1.06 (inactive)
23 | COc1ccc(C[C@@H]2c3cc(OC)c(OC)cc3CC[N@+]2(C)CCC(=O)OCCCCCOC(=O)CC[N@@+]2(C)CCc3cc(OC)c(OC)cc3[C@H]2Cc2ccc(OC)c(OC)c2)cc1OC [Cisatracurium besylate] (20 µM) | 1.4 | 1.01 | 1.05 | 1.01 | 0.758 (inactive) | 1.05 (inactive) | 1.03 (inactive) | 0.918 (inactive) | 0.929 (inactive) | 0.944 (inactive) | 1.07 (inactive) | 1.01 (inactive)
